Bioassay records from PubChem BioAssay.
HTT-AS act: HTT-AS promoter activation | HEK293 HTT-AS promoter firefly luciferase reporter, 24 h; response scale: percent change from vehicle, -100% = no light | Potency, µM (doses to about 57.5 µM), actives largely listed as activators | 0.24% of 48,000 active; further: nearly all actives have a fitted effect of over 55% in size
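Firefly luciferase signal from promoter-reporter HEK293 cells was scaled between vehicle (0%) and zero RLU (-100%). Compounds were tested at final concentrations of up to 57.5 uM over 24 h at 37 degrees C. PTC124 at 50 uM final served as control inhibitor.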
NTMT1 inhibitor: inhibitors of human N-terminal methyltransferase NTMT1 | 2.5% of 59,000 active | Q9BV86 | NTMT1 MTase-Glo SAH luminescence, purified enzyme | Potency, µM (doses to about 114 µM), actives largely listed as inhibitors | AID 1645870; further: nearly all actives have a fitted effect of over 65% in size
Target sequence (Q9BV86 whole entry, looked up): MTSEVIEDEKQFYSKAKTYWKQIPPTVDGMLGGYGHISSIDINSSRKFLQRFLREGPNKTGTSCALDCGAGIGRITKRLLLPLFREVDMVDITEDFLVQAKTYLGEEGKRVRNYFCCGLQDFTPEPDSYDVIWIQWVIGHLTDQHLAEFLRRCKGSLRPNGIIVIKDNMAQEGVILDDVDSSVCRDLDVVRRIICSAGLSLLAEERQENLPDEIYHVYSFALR
HTT promoter inh: HTT promoter inhibition; AID 1508623; Potency, µM (top dose mostly 57.5 µM), most hits filed as inhibitors; 0.93% of 48,000 active; HEK293 HTT promoter firefly luciferase reporter, 24 h; further: nearly all actives have a fitted effect of over 50% in size
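Quantitative HTS used concentration series of up to 57.5 uM final on HEK293 luciferase reporter cells, 24 h at 37 degrees C. Readout was Dual-Glo firefly luminescence.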
DYRK1A inh-1: blocks recombinant human DYRK1A kinase activity; recombinant DYRK1A, Kinase-Glo ATP depletion luminescence; Potency, µM (highest dose often 76.9 µM), actives largely listed as inhibitors; 80% of 100 active; shares compounds with NTMT1 inhibitor
CLK4 inh-1: inhibits human CLK4 kinase in Kinase-Glo confirmation | shares compounds with NTMT1 inhibitor | 90% of 90 active | recombinant Clk4, Kinase-Glo ATP luminescence, 4.5 h | Potency, µM (top dose mostly 76.9 µM), usual class: inhibitors
CLK4 inh-2: CLK4 kinase inhibition, SAR round 2 | shares compounds with NTMT1 inhibitor | Reaction Biology kinase assay, 10 uM ATP | Potency, µM, hits mostly inhibitors | 100% of 65 active | AID 504421; calls by dose curve
DYRK1A inh-2: DYRK1A kinase inhibition | shares compounds with NTMT1 inhibitor | 90% of 65 active | Potency, µM, hits mostly inhibitors | Reaction Biology kinase assay, 10 uM ATP;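 active means compounds that showed inhibition of Dyrk1a and received a fitted potency; inactive means compounds that showed no inhibition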
CLK2 inh: blocks human CLK2 kinase in radiometric assay. shares compounds with NTMT1 inhibitor. Reaction Biology kinase assay, 10 uM ATP. Potency, µM, actives largely listed as inhibitors. 90% of 65 active;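 active means compound that inhibits Clk2 kinase in the dose series, with an IC50 potency reported; inactive means no inhibition seen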
CLK3 RBC: blocks human CLK3 kinase activity | 40% of 65 active | Potency, µM, actives largely listed as inhibitors | shares compounds with NTMT1 inhibitor | recombinant CLK3 kinase assay, 10 uM ATP;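 active means compounds that inhibited Clk3 enough in the ten-dose series to give a half-maximal potency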
DYRK1B RBC: blocks human DYRK1B kinase activity; shares compounds with NTMT1 inhibitor; Recombinant Dyrk1b kinase assay, 10 uM ATP; Potency, µM, hits mostly inhibitors; 80% of 65 active; AID 504429;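 active means compounds whose dose response shows an inhibitor phenotype against the kinase Dyrk1b; inactive means compounds showing no inhibitor phenotype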
CLK1 RBC: blocks human CLK1 kinase activity | Potency, µM, usual class: inhibitors | recombinant Clk1 kinase assay, 10 uM ATP | shares compounds with NTMT1 inhibitor | 90% of 65 active | AID 504430;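 active means compounds that block the splicing kinase Clk1 enough to give a fitted half-inhibition concentration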
Sfp PPTase inh: Sfp PPTase inhibition, chemistry optimization; purified Sfp PPTase enzyme activity, qHTS; shares compounds with NTMT1 inhibitor; 78% of 230 active; Potency, µM (doses to about 114 µM), hits mostly inhibitors
Bsub HM489 growth: reduces growth of B. subtilis HM489 strain; 50% of 220 active; B. subtilis HM489 (acpS-) growth, BacTiter-Glo, 5 h; Potency, µM (highest dose often 114 µM), hits mostly inhibitors; shares compounds with NTMT1 inhibitor; AID 540353
Sfp gel opt: Sfp PPTase inhibition, gel-based detection; shares compounds with NTMT1 inhibitor; purified Sfp PPTase, gel-based product detection; Potency, µM (highest dose often 250 µM), most hits filed as inhibitors; 54% of 220 active; AID 540355
Sfp SAR2: Sfp phosphopantetheinyl transferase inhibition, SAR round 2 | shares compounds with NTMT1 inhibitor | purified Sfp enzyme, PPTase activity, qHTS | Potency, µM (doses to about 57.1 µM), actives largely listed as inhibitors | 87% of 230 active
USP2a K63: confirmation of human USP2a inhibitors with K63 diubiquitin substrate | shares compounds with NTMT1 inhibitor | USP2 cleavage of DiUb K63-3IQF, fluorescence kinetic | Potency, µM (top dose mostly 57.5 µM), most hits filed as inhibitors | 80% of 30 active | AID 652172
Casp6 counter: inhibits human caspase-6 in USP2a selectivity assay | shares compounds with NTMT1 inhibitor | Caspase 6 enzyme, Caspase-Glo 6 luminescence | activity change, negative = inhibition, % at 46.1 µM | 30 tested, under 10 active
HSD17B4 inh: counter-screen for HPGD inhibitors: human HSD17B4 inhibition; 10% of 230 active; AID 743187; Potency, µM (titrated, usually from 57.1 µM), hits mostly inhibitors; purified HSD17B4, estradiol/NAD+, NADH fluorescence; shares compounds with NTMT1 inhibitor
ALDH1A1 counter: counter-screen for HPGD inhibitors: human ALDH1A1 inhibition; AID 743195; shares compounds with NTMT1 inhibitor; recombinant ALDH1A1, NADH fluorescence, propionaldehyde/NAD+; Potency, µM (top dose mostly 57.1 µM), usual class: inhibitors; 93% of 230 active
NNMT counter: blocks human NNMT methyltransferase; AID 1645878; 10% of 120 active; NNMT MTase-Glo luminescence, SAH detection; Potency, µM (highest dose often 57.1 µM), usual class: inhibitors; shares compounds with NTMT1 inhibitor
Target sequence (P40261 whole entry, looked up): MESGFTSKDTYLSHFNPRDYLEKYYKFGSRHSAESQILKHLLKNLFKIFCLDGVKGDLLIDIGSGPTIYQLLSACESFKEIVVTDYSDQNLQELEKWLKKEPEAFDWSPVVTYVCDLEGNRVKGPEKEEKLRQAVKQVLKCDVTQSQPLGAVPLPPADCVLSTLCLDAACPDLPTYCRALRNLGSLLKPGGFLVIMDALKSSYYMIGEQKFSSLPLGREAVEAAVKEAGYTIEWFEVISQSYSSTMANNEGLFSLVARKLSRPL
Of the large screens only hits and unclear results are named; the others gave an inactive call (follow-up assays come after a bar, where shown). The sample as a whole holds a higher share of hits than the screen did. Unless noted, the call rests on the fitted dose curve; in most records, active means well fitted curve in the direction sought with a large enough effect; inconclusive means small, poorly fitted or top-dose-only effect, or another doubt; inactive means no such curve, though single readings can be large; an effect the other way counts as inactive or inconclusive.

Cc1nc(Nc2cnn(C3CCNCC3)c2)nc2c1N(C)C(=O)c1cc3ccccc3cc1N2C	none (no result: HTT-AS act, HTT promoter inh)
Cc1ccc(S(=O)(=O)Nc2cnccc2C(=O)Nc2nc(-c3cccc(C)c3)cs2)cc1	none (no result: HTT-AS act, NTMT1 inhibitor, HTT promoter inh) | USP2a K63 1.9µM | Casp6 counter inactive
CCCC1(CCC)CCC2(CCN(CCCN(CC)CC)C2)CC1	NTMT1 inhibitor 22µM (no result: HTT-AS act, HTT promoter inh) | NNMT counter inactive
COc1ccc(S(=O)(=O)NCc2ccc(C(=O)NCCc3ccc(Cl)cn3)cc2)cc1	none (no result: HTT-AS act, HTT promoter inh)
Cc1cc(C)nc(NC(=S)N2CCN(c3ncnc4sccc34)CC2)c1	none (no result: HTT-AS act, HTT promoter inh) | Sfp PPTase inh 5.9µM | Bsub HM489 growth inconclusive | Sfp gel opt 40µM | Sfp SAR2 1.8µM | HSD17B4 inh inactive | ALDH1A1 counter 9.6µM
C[C@]1(C(=O)Nc2ccc(F)nc2)CCCN1c1nc(Nc2cc(C3CC3)[nH]n2)c2cccn2n1	none (no result: HTT-AS act, HTT promoter inh)
CCN(Cc1cccs1)c1ncnc2ccc(-c3ccc4c(c3)OCO4)cc12	NTMT1 inhibitor inconclusive (no result: HTT-AS act, HTT promoter inh) | DYRK1A inh-1 0.16µM | CLK4 inh-2 0.014 | DYRK1A inh-2 0.038µM | CLK2 inh 0.45µM | CLK3 RBC 6.2µM | DYRK1B RBC 0.23µM | CLK1 RBC 0.014µM
CN(C)CCNc1ncnc2ccc(-c3ccc4c(c3)OCO4)cc12	NTMT1 inhibitor inconclusive (no result: HTT-AS act, HTT promoter inh) | DYRK1A inh-1 1.6µM | CLK4 inh-2 1.9 | DYRK1A inh-2 1.4µM | CLK2 inh 15µM | CLK3 RBC inactive | DYRK1B RBC 7.3µM | CLK1 RBC 4.2µM
Cc1ccsc1CN(C)c1ncnc2ccc(-c3ccc(COC(=O)N(C)C)o3)cc12	none (no result: HTT-AS act, NTMT1 inhibitor, HTT promoter inh) | CLK4 inh-1 1.5µM
CCOC(=O)c1ccc(-c2ccc3ncnc(NCCc4cnc[nH]4)c3c2)o1	NTMT1 inhibitor inconclusive (no result: HTT-AS act, HTT promoter inh) | DYRK1A inh-1 1.6µM
CCC[C@@H]1O[C@@H]2C[C@H]3[C@@H]4CCC5=CC(=O)C=C[C@]5(C)[C@H]4[C@@H](O)C[C@]3(C)[C@]2(C(=O)CO)O1	none (no result: HTT-AS act, HTT promoter inh)
FC(F)(F)c1ccc(Nc2nc(-c3c(C(F)(F)F)nc4ccccn34)cs2)cc1	none (no result: HTT-AS act, HTT promoter inh)
O=C([C@H](Cc1ccc(O[S+](=O)([O-])c2cccnc2)cc1)N[S+](=O)([O-])c1cccc2cnccc12)N1CCN(c2ccccc2)CC1	none (no result: HTT-AS act, HTT promoter inh)
Cc1ccc(CN(C)c2ncnc3ccc(-c4ccc(CO)o4)cc23)o1	NTMT1 inhibitor inconclusive (no result: HTT-AS act, HTT promoter inh) | CLK4 inh-1 0.065µM
COc1ccc(Cn2c(=O)[nH]c3cc(C(=O)N4CCN(c5cccc(Cl)c5)CC4)ccc3c2=O)cc1	none
Cc1cc(Nc2cccc(Cl)c2)nc2ccc(NC(=O)Cc3c(F)cccc3Cl)cc12	none
CCC(C)NC(=O)CSCc1nc(-c2ccc(C)cc2)oc1C (stereo not given)	HTT promoter inh inconclusive
CCOc1ccc(-c2nc(CSCC(=O)N3CCN(c4ccc(F)cc4)CC3)c(C)o2)cc1	none
C/C(=N\N=C(N)N)c1cc(NC(=O)CCCCCCCCC(=O)Nc2cc(/C(C)=N/N=C(N)N)cc(/C(C)=N/N=C(N)N)c2)cc(/C(C)=N/N=C(N)N)c1	NTMT1 inhibitor 5.6µM (no result: HTT-AS act, HTT promoter inh) | NNMT counter inconclusive
CCOC(=O)c1csc(Nc2ccc(Cl)cc2)n1	none (no result: HTT-AS act, HTT promoter inh)
CCCCCCCC/C=C/C(=O)O	none
Cc1noc(C)c1-c1ccc2ncnc(NCc3cc(F)cc(F)c3)c2c1	none (no result: HTT-AS act, HTT promoter inh)
